The record followed here is PubChem BioAssay AID463195 (Sanford-Burnham Center for Chemical Genomics, 2010).

The whole screen tested about 330,000 compounds, of which about 4,600 (1.4%) were called active. The entries come from a sample that favours actives as a whole. Values without a mark were called inactive.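 The calls were made as follows: active = inhibition of 40% or more at the single tested concentration; inactive = the rest.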

This assay is described as follows: wild-type TIM10 yeast growth inhibition – luminescence, uHTS, counter-screen for tim10-1 yeast inhibitor project, primary screen (AID 463195).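 Also: wild-type TIM10 isogenic control strain grown at permissive 25 °C; 0% = DMSO yeast wells and 100% = minimal medium wells without yeast.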 The settings on record: S. cerevisiae TIM10 strain growth, BacTiter-Glo luminescence, 24 h; at 10 µM; hits give high values.
As for `COc1ccc(-c2cc(C3CCN(c4ncccc4[N+](=O)[O-])CC3)[nH]n2)cc1`, the inhibition (as a rule, the drop in the measured response relative to a control, in per cent) is 33%.

Take `COC(=O)C(C)NC(=O)COc1ccc2ccccc2c1` (stereo not drawn): the inhibition is 4.55%.

Take `Cc1cc(NC(=O)CSc2ncc(C(F)(F)F)cc2Cl)no1`: the inhibition is -8.23%.

Regarding `COCCCNC(=O)C1CC(=O)N(CCc2ccc(F)cc2)C1` (stereo not drawn), the inhibition was -8.81%.

Turning to `O=c1[nH]cnc2c1c(-c1ccccc1)cn2-c1ccc(F)cc1`, the inhibition is 42.6% (active).

Consider `Cc1ccc(NNC(=O)c2c(F)cccc2Cl)cc1Cl`, for which the inhibition was 11.3%.

Take `CCCCCNC(=O)c1cccnc1SCC(=O)Nc1ccccc1OC`: the inhibition is 1.04%.

In the case of `Cc1cccc(N=Nc2c(O)[nH]c3ccc(F)cc23)c1`, the inhibition is 45% (active).

`CCCCCC(=O)Nc1ccc(-c2cn3cccnc3n2)cc1`: the inhibition is 33.6%.

Consider `O=C(OCC(=O)c1c[nH]c2ccccc12)c1cccc(O)c1`, for which the inhibition is 5.38%.

With `Cc1ccc(F)cc1NC(=O)N1CCCN(c2ccc(C(F)(F)F)cn2)CC1`, the inhibition is 21.2%.

For the compound `O=c1c(/C=N/O)coc2ccc(Cl)cc12`, the inhibition was -3.79%.

As to `CC(C(=O)Nc1ccc(F)c(F)c1F)N1CCCCCC1` (stereo not drawn), the inhibition is -12.6%.

Turning to `O=C(CCNS(=O)(=O)c1ccc(Br)cc1)NCC1CCCO1` (stereo not drawn), the inhibition is -3.43%.

For the compound `Cn1c2c(c(=O)n(C)c1=O)C(c1cccc([N+](=O)[O-])c1)Nc1ccccc1O2` (stereo not drawn), the inhibition was -3.02%.

Consider `Cc1onc(-c2ccccc2Cl)c1C(=O)OCC(=O)c1ccccc1`, for which the inhibition is 23.4%.

Regarding `O=C(COc1ccccc1Cl)Nc1ccccc1C(=O)NC1CC1`, the inhibition was 4.12%.

On to `CCOc1ccc(N2C(=O)Nc3ccccc3C2(O)C(=O)NCc2ccco2)cc1` (stereo not drawn), for which the inhibition was -6.83%.

With `O=C(CC(O)(C(F)(F)F)C(F)(F)F)Nc1ccc(Cl)c(Cl)c1`, the inhibition is 88.8% (active).

With `CCCCN(CC)C(=O)CN(C)S(=O)(=O)c1cccc2nsnc12`, the inhibition is -12.4%.

Turning to `Fc1ccc(/C=N/n2c(COc3ccccc3)n[nH]c2=S)cc1`, the inhibition is 40.9% (active).

Take `CC(C)(C)C(=O)/C(C#N)=C/c1ccc(O)cc1`: the inhibition was -0.948%.

In the case of `COc1ccc(NC(=S)NCC2CCN(c3ccc(OC)cc3)C2)cc1` (stereo not drawn), the inhibition is 48% (active).

Take `Cc1cccc(/C=N/NC(=O)CNc2cccc3ccccc23)n1`: the inhibition is 8.82%.

Turning to `CC1CCCN(CCOCCOc2ccccc2-c2ccccc2)C1` (stereo not drawn), the inhibition was -0.424%.

For the compound `O=C(NCCCCc1ccccc1)C1CC(c2ccc([N+](=O)[O-])cc2)=NO1` (stereo not drawn), the inhibition is -15.3%.

For `COCCn1c(=O)[nH]c(=O)c2cc(C(=O)c3cc(OC)ccc3O)cnc21`, the inhibition is -1.14%.

For the compound `CS(=O)(=O)N1CCN(CC(=O)NC2CCCC2)CC1`, the inhibition was 1.42%.

In the case of `O=C(CCCN1C(=O)CCC1=O)Nc1ccc(Cl)c(C(F)(F)F)c1`, the inhibition is -0.757%.

Turning to `Cc1nn(Cc2ccccc2Cl)c(C)c1NC(=O)Cn1nc([N+](=O)[O-])c(Cl)c1C`, the inhibition was 2.84%.

In the case of `COc1ccc(NC(=O)COc2ccc(C(=O)c3ccc(F)cc3)cc2)cc1S(N)(=O)=O`, the inhibition is 7.33%.

Take `Cc1ccc(NC(=O)C2CCCN2C(=O)OCc2ccccc2)cc1C` (stereo not drawn): the inhibition was -1.12%.

As to `C=C1C2C[C@H](O)C(C)(C)[C@@]2(O)[C@H](O)C[C@]23C[C@@](C)(O)[C@H](CC[C@H]12)[C@H]3O` (stereo partly drawn), the inhibition is -10.5%.

For the compound `C[C@@H]1CC[C@@]2(OC1)O[C@H]1C[C@H]3[C@@H]4CC=C5C[C@@H](O)[C@H](O)C[C@]5(C)C4CC[C@]3(C)[C@H]1[C@@H]2C` (stereo partly drawn), the inhibition is -10.1%.

Take `O=C1NC(Nc2nc3ccccc3s2)(C(F)(F)F)C(=O)N1C1CCCCC1` (stereo not drawn): the inhibition is 52.6% (active).

On to `CCCCn1c(=O)c(CCC(=O)OCC(=O)Nc2ccc(C)c(Cl)c2)nc2ccccc21`, for which the inhibition is -6.83%.

In the case of `COc1ccc(CN2C(CC(=O)Nc3cccnc3)c3ccc(C(F)(F)F)cc3S2(=O)=O)cc1` (stereo not drawn), the inhibition was -7.66%.

In the case of `Cn1nccc1/C=N\NC(=O)c1ccc(Cl)cc1`, the inhibition is -2.29%.

Turning to `COc1ccc(C(=O)Nc2sc(C)c(C)c2CN2CCOCC2)cc1`, the inhibition was 29%.

Turning to `Cc1[nH]c2ccccc2c1C(=O)COC(=O)c1c(-c2ccccc2)noc1C`, the inhibition was 48.3% (active).

Consider `Cc1cc(OCCCC(=O)NCCN2C(=O)S/C(=C\c3cccnc3)C2=O)ccc1Cl`, for which the inhibition is 38.4%.

As to `CCn1c(=O)c(=O)n(CC)c2cc(S(=O)(=O)N3CCc4ccccc43)ccc21`, the inhibition was 14.7%.

With `COC(=O)c1c(NC(=O)CCN2CCOCC2)sc2c1CCCC2`, the inhibition is 9.98%.

Take `Cc1nccc(-c2ccc(-n3c(C)ccc3C)cc2)n1`: the inhibition is 6.83%.

For `COCCN1C(=O)c2oc3c(C)cc(C)cc3c(=O)c2C1c1cccc(O)c1` (stereo not drawn), the inhibition was -2.19%.

As for `COc1ccc(NC(=O)C2COc3ccccc3O2)cc1` (stereo not drawn), the inhibition is -1.21%.

On to `O=C(Nc1cccc(O)c1)c1ccc(C(=O)c2ccccc2)o1`, for which the inhibition is 30.4%.

For `CC(=O)C[C@H](O)CC(=O)[C@@H]1OC(=O)[C@@H](C)C/C=C\Cc2ccccc21`, the inhibition was 4.22%.

For `FC(F)(F)c1cccc(NC(=S)Nc2cccc(Cl)c2)c1`, the inhibition was 50.8% (active).

Regarding `CCN(CC)S(=O)(=O)c1ccc(-c2cn3ccc(C)cc3n2)cc1`, the inhibition was 11.7%.

On to `COc1ccc(C(=O)ON=C2c3ccccc3-c3ccccc32)cc1OC`, for which the inhibition is 18%.

As to `CCCN(CCC)C(=S)Nc1cc(C(=O)OC)ccc1C(=O)OC`, the inhibition was -3.94%.

Turning to `Oc1c(Cl)cc(Cl)cc1/C=N/c1ncn[nH]1`, the inhibition is 23.9%.

On to `CC(C)CC(=O)NC(=S)Nc1ccc(F)cc1F`, for which the inhibition is 41.9% (active).

For `CCOC(=O)CNC(=O)CSc1ccc2nnc(-c3cccnc3)n2n1`, the inhibition was -17.7%.

For the compound `O=C(c1ccc2nc(N3CCOCC3)sc2c1)N1CCN(c2ccc(Cl)cc2)CC1`, the inhibition is 39.5%.

On to `O=C1c2ccccc2C(=O)c2c1cccc2N1CCN(CCO)CC1`, for which the inhibition was 12.2%.

In the case of `O=C(CSc1cccc[n+]1[O-])c1ccc(-c2ccccc2)cc1`, the inhibition was 42% (active).

With `O=C(N/N=C/c1c[nH]c2ccccc12)c1cc2ccccc2o1`, the inhibition was 49.3% (active).

Regarding `O=C1N(c2ccccc2)C(=Nc2ccccc2)SC12CC2`, the inhibition was 13.6%.

With `Cc1cc(C)nc(SCc2ccccc2C#N)n1`, the inhibition is 14.7%.

As to `COc1cc(/C=N/NC(=O)CCc2n[nH]c(=O)[nH]c2=O)ccc1O`, the inhibition is 5.01%.

For `Cc1nc2sc(C(=O)c3ccccc3)c(N)c2c2c1CCCC2`, the inhibition was 41.5% (active).

On to `Cc1c(/C=N\NC(=O)c2cc3ccccc3o2)c2ccccc2n1C`, for which the inhibition was 8.19%.

As to `Cc1cc(OC(=O)c2c(Cl)cccc2Cl)nc(C)n1`, the inhibition is -1.42%.

Consider `Cc1ccc(N2C(=O)C3C4C=CC(CC4)C3C2=O)cc1Br` (stereo not drawn), for which the inhibition was 0.46%.

Take `CC1CCN(Cc2nc3c(c(=O)n(C)c(=O)n3C)n2CCc2ccccc2)CC1`: the inhibition is 3.96%.

Consider `CSCCC(NS(=O)(=O)c1ccc(C)cc1)C(=O)N1CCCC1` (stereo not drawn), for which the inhibition was -9.58%.

Regarding `O=C(Nc1ccc(N2CCN(C(=O)c3ccccc3)CC2)c(Cl)c1)c1ncn[nH]1`, the inhibition is -12.4%.

For `CC1(C)CC(=O)C=C(NCCN2CCNCC2)C1`, the inhibition was 5.33%.

Turning to `Cc1ccc2[nH]c3c(=O)n(CC(=O)NCCc4ccc(Cl)cc4)ncc3c2c1`, the inhibition is -0.819%.

With `CC(=O)N(Cc1cccs1)C1CCOC(C)(C)C1` (stereo not drawn), the inhibition was -0.323%.

Regarding `O=C(OCC(=O)c1cccs1)c1ccc([N+](=O)[O-])o1`, the inhibition is 14.1%.

Turning to `COc1cc(NC(=O)COC(=O)c2ccc([N+](=O)[O-])s2)cc(OC)c1OC`, the inhibition was 32.6%.

For the compound `Cc1nc(C)c(-c2nnc(-c3cccc(S(=O)(=O)N(C)C)c3)o2)cc1C(=O)NN`, the inhibition was 11.6%.

In the case of `Cc1no[n+]([O-])c1COc1ccccc1/C=C1\NC(=S)NC1=O`, the inhibition is -3.3%.

For the compound `CCn1c(CNS(=O)(=O)c2ccc(Cl)cc2)n[nH]c1=S`, the inhibition is -9.99%.

Take `c1ccc2c(c1)CSc1sccc1C2=C1CCNCC1`: the inhibition was 1.38%.

Regarding `Cc1cc(C(F)(F)F)nc(SCC(=O)Nc2nccs2)n1`, the inhibition was 2.33%.

As for `Cc1ccc(-c2nc(COC(=O)c3c(C)noc3C)cs2)cc1`, the inhibition was 1.5%.

Regarding `Cc1cc(C(=O)NNC(=O)CCC2CCCCC2)c(C)o1`, the inhibition is -5.54%.

Consider `CCN(CC)CCNC(=O)c1sc2ncn(CC(=O)Nc3ccc(C)c(Cl)c3)c(=O)c2c1C`, for which the inhibition is -10.3%.

As for `CC(C)(CCl)C(=O)Nc1ccc(Sc2ccc(F)cc2)cc1`, the inhibition was 42.1% (active).

With `CCOC(=O)C1CCCN(C(=O)c2ccc(CS(=O)(=O)c3ccc(Br)cc3)o2)C1` (stereo not drawn), the inhibition is 4.19%.

In the case of `C=CS(=O)c1sc(Cl)c(N2CCOCC2)c1[N+](=O)[O-]` (stereo not drawn), the inhibition was 67.8% (active).

As for `COCCCNC(=O)/C(C#N)=C/c1c(N2CCCCCC2)nc2ccccn2c1=O`, the inhibition is -2.43%.

On to `CCOC(=O)CNC(=O)CSc1ncccc1-c1nc2ccccc2[nH]1`, for which the inhibition is 97.9% (active).

Regarding `CSC1=NCCN1C(=O)Cc1cccc2ccccc12`, the inhibition is 4.36%.

Take `CN(C)CCN(C(=O)C1CCCCC1)c1nc2cc3c(cc2s1)OCO3`: the inhibition was 11.6%.

As for `Cc1ccc(C(=O)OCC(=O)NCc2cc(C)c(O)c(C)c2)cc1S(=O)(=O)N1CCCCC1`, the inhibition is 0.371%.

Turning to `S=C(NCC1COc2ccccc2O1)Nc1ccc(Br)cc1` (stereo not drawn), the inhibition is -1.91%.

As to `O/N=C(\c1ccc2c(c1)OCCO2)C1CCCCC1`, the inhibition is 3.12%.

Consider `Cc1ccc(-c2nn(C(C)(C)C)c3ncnc(N)c23)cc1`, for which the inhibition is 46.3% (active).
